Only some compounds are listed: those with a hit (about 4.3% of all), similar ones and a draw of the others.
HSF1 activator – increases HSF-1 driven luciferase reporter signal | NIH3T3-HGL HSF-1 luciferase reporter, MG132, 8 h; 100% = twice DMSO control signal | activation, % at 9 µM | 300,000 tested, 1.7% active | AID 504408;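 active = mean replicate activation of at least 50% with a set share of replicates each reaching 50%; inconclusive = only one of those two conditions met; inactive = mean below 50% and too few replicates reaching it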;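 note: 0% = median of the neutral control wells and 100% = twice that signal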
MITF act – MITF TRPM1 promoter activation in melanoma cells | SK-MEL-5 TRPM1-promoter luciferase, 24 h; % of positive control, neutral wells = 0 | activation, % at 12.5 µM | 300,000 tested, 0.75% active | AID 588334;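 active = mean activation of at least 80% with every replicate also reaching 80%; inconclusive = mean reaches 80% but some replicate falls short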;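 note: 0% = neutral control wells and 100% = parthenolide positive control wells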
SMARCA2 act – SMARCA2 function activation, primary screen; activation, % at 9.1 µM; 370,000 tested, 1% active; AID 652017; MG213 cells, MMTV-luciferase reporter, dexamethasone, overnight; in the data active = activation above about 7.8%;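 note: 0% = vehicle wells and 100% = reference activator wells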
Wnt bcat act – activators of Wnt/beta-catenin signaling; Wnt/beta-catenin reporter cell assay, activator, plate reader; activation, % at 9.35 µM; 300,000 tested, 1.2% active; in the data active = activation above about 30%, passing the limit was not always enough; inconclusive = no clear call, values can overlap the other calls;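 note: 0% = neutral control wells and 100% = positive control wells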
esBAF inh – SWI/SNF esBAF complex inhibition | mouse ES cells, Bmi1-luciferase knock-in reporter, 24 h; 100% = twice the neutral-well signal | reporter increase, % at 12.5 µM | 350,000 tested, 2% active; in the data active = activation above about 40%; inconclusive = no clear call, values can overlap the other calls;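 note: 0% = median of the plate's neutral control wells and 100% = double that signal; a rise in the Bmi1 reporter signal indicates esBAF inhibition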
HSF1 inh – HSF1 inhibition; NIH3T3-HGL HSE-luciferase, MG132-induced, luminescence 8 h; stronger effect = lower value; activity change, negative = inhibition, % at 7.5 µM (by protocol); 300,000 tested, 0.77% active;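 active = more than half of replicate wells show activity change below -50%, luminescence cut by over half; inconclusive = some wells, but at most half, below -50%; inactive = no replicate well below -50%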;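 note: luciferase reports HSF-1 transcriptional activity via heat shock element; 0% = median of DMSO wells and -100% = zero luminescence signal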
An asterisk follows results filed as active; ? = inconclusive; / = not tested or not shown; ! = a repeat was not active.

SMILES	HSF1 activator	MITF act	SMARCA2 act	Wnt bcat act	esBAF inh	HSF1 inh
CSc1ccccc1C(=O)Nc1cc(C)ccc1C	58*	-4	-2	-6	/	21
CC1CCN(c2ccc(-c3cccc(NC(=O)C(F)(F)F)c3)nn2)CC1	-84	-33	-7	-8	-82	-82*
O=C(OCc1nc2ccccc2s1)c1ccccc1O	7	?	3	15	/	5
C[C@H](CO)N1C[C@H](C)[C@H](CN(C)S(=O)(=O)c2ccc(F)cc2)Oc2ccc(NS(=O)(=O)c3ccccc3)cc2C1=O	/	/	/	/	2	/
COCC(=O)N1C[C@H](C)[C@@H](OC)CN(C)C(=O)c2ccc(NS(C)(=O)=O)cc2OC[C@@H]1C	/	/	/	/	-20	/
Nc1nc2ccccc2cc1-c1cccs1	53*	90*	4	20	?	10
CC(C)c1ccc2c(c1)C1(NN=C(c3ccccc3)S1)C(=O)N2 (stereo not given)	-10	-43	1	12	87*	-2
O=C1N(Cc2cccc(Cl)c2)C[C@@H]2C[C@@H](c3ccccn3)N3CCC[C@@]123	19	-2	0	33*	0	14
Nc1ccc(C23CC4CC(CC(O)(C4)C2)C3)cc1	-80	7	-4	/	-32	-78*
COc1nc(-c2ccccc2)ccc1-c1noc(-c2cccs2)n1	49	31	2	/	46*	19
CC(C)c1ccc2c(c1)C(c1ccc(N3CCOCC3)cc1)=NNC(c1cccs1)=N2	48	/	5	12	65*	29
CCC(C)C(NS(=O)(=O)c1ccc(C)cc1)C(=O)O (stereo not given)	0	-6	-3	/	-12	3
CCCc1cc(C(=O)Nc2cccc(Cl)c2)no1	17	/	5	47*	54*	22
O=c1c(/C=N\NS(=O)(=O)c2ccccc2)coc2ccc(Cl)cc12	-79	12	-3	-4	/	-75*
COc1ccc(CCNC(=O)c2cc3c(=O)n4cccc(C)c4nc3n(Cc3ccco3)c2=N)cc1OC	99*	-4	0	-3	6	70
Cc1cccnc1NC(=O)/C=C/c1ccc2c(c1)OCO2	36	?	2	/	37	17
CC(=O)Nc1ccc2nc3ccccc3nc2c1	47	/	2	47*	42*	26
O=C(C[C@@H]1CC[C@H](NC(=O)Cc2cccnc2)[C@@H](CO)O1)Nc1ccc(-c2ccccc2)cc1	/	/	/	/	-3	/
O=C(COc1ccc(N2C(=O)c3ccccc3C2=O)cc1)c1ccccc1	-2	4	5	-5	/	-6
CC(Sc1nnc(-c2cccnc2)n1-c1ccccc1F)C(=O)N1CCCc2ccccc21 (stereo not given)	15	/	7.9*	-1	/	-2
CO[C@H]1CN(C)C(=O)c2ccc(NC(=O)C3CC3)cc2OC[C@@H](C)N(C(=O)c2ccccc2F)C[C@@H]1C	/	/	/	/	-3	/
COc1ccc(C(=O)NNC(=O)c2cc3ccccc3cc2O)cc1	22	/	-2	7	/	4
Cc1noc(C)c1NC(=O)N(C)C[C@@H]1Oc2c(NS(C)(=O)=O)cccc2C(=O)N([C@H](C)CO)C[C@H]1C	/	/	/	/	6	/
CCn1ccnc1[C@@H]1C[C@H]2CN(Cc3cccc(Cl)c3)C(=O)[C@]23CCCN13	12	-7	0	0	/	0
O=C(Nc1ccc(F)cc1)c1c(Cl)nc2ccccn12	25	28	0	5	50*	12
SMILES	HSF1 activator	MITF act	SMARCA2 act	Wnt bcat act	esBAF inh	HSF1 inh
O=C(C1CC1)n1cc(C(=S)N2CCOCC2)c2ccccc21	-5	5	2	/	/	3
COc1ccc(C2=Nc3ccccc3NC(=O)C2N(C(=O)c2cnc(C)cn2)c2ccc(N3CCOCC3)cc2)cc1 (stereo not given)	/	/	-2	2	48*	/
COc1ccccc1Nc1nc(N)nc(CSc2nc(C)cc(C)n2)n1	33	/	-1	17	/	7
C=CCc1ccc(OCc2ccc(C(=O)OC)o2)c(OC)c1	59*	23	5	/	/	39
Cc1ccccc1Cn1ccc(-c2ccc3c(c2)OCO3)n1	40	73	2	/	60*	23
COc1ccc(NC(=O)c2ccc3c(c2)CCN3S(C)(=O)=O)cc1	/	/	-8	3	8	/
CCN1C(=O)S/C(=C\c2ccc(N3CCOCC3)cc2C)C1=O	65*	66	4	81*	55*	45
O=c1ccc(/C=C/c2ccccc2)nn1Cc1ccccc1	3	3	-2	-3	-10	-1
COCCNC(=O)Cn1cnc2sc(C)c(S(=O)(=O)N3CCN(c4ccccc4OC)CC3)c2c1=O	-6	-1	-2	-1	-1	-13
O=C1c2ccccc2C(=O)N1CCOc1ccccc1Br	99*	37	4	0	/	44
CCc1sc(NC(C)=O)nc1-c1ccccc1	3	21	-3	/	0	-4
CCCN(C)C[C@@H]1Oc2cc(C#CC(C)(C)O)ccc2S(=O)(=O)N([C@@H](C)CO)C[C@@H]1C	/	/	/	/	-8	/
FC(F)(F)c1ccccc1Cc1c(-c2cccc(Br)c2)nc2ccc(Cl)cn12	/	/	-1	-1	9	/
O=C(C[C@H]1CC[C@H](NS(=O)(=O)c2cccc(F)c2)[C@@H](CO)O1)N1CCCCC1	/	/	/	/	0	/
NS(=O)(=O)c1ccc(CCNC(=O)c2ccccc2Cc2ccccc2)cc1	14	-6	-1	31*	1	-6
O=C(Nc1ccc(Cl)cc1)N[C@H]1CC[C@H](CCn2cc(C3(O)CCCC3)nn2)O[C@H]1CO	/	/	/	/	3	/
COCCNC(=O)C(=O)Nc1ccc(Br)cc1	13	27	3	/	49*	10
CCOC(=O)c1sc(=NC(=O)CCSc2ccccc2)n(C)c1C	24	114*	0	26	/	21
O=[N+]([O-])c1ccc(NN=Cc2ccco2)nc1	/	70	6	2	91*	/
O=C(NC(=O)c1ccc(F)cc1F)Nc1ccc(Cl)cc1	45	64	6	33*	/	21
COc1cc(/C=C2\C(=O)N(c3cccc(C(=O)O)c3)N=C2C)ccc1OCc1ccccc1	/	/	-2	11	52*	/
Cc1ccnc(NC(c2ccsc2)c2ccc3ccc(C)nc3c2O)c1 (stereo not given)	-67	-17	7	-6	-37	-54*
C[C@@H]1CN([C@H](C)CO)C(=O)c2cccc(N(C)C)c2O[C@H]1CN(C)Cc1ccccc1	/	/	/	/	0	/
COc1ccccc1S(=O)(=O)N[C@H]1CC[C@@H](CC(=O)NCc2cccc(F)c2)O[C@@H]1CO	/	/	/	/	-3	/
C/C=C/c1ccc2c(c1)O[C@H](CN(C)C(=O)NC1CCCCC1)[C@@H](C)CN([C@@H](C)CO)S2(=O)=O	/	/	/	/	13	/
COCCCNC(=S)NNC(=O)c1csc(C)n1	18	-12	-5	41*	-5	4
CC(C)C#Cc1cnc2c(c1)C(=O)N([C@H](C)CO)C[C@H](C)[C@@H](CN(C)Cc1cncnc1)O2	/	/	/	/	4	/

Source: PubChem BioAssay
